Bioassay records as filed in PubChem.
Hits are enriched below; roughly 10% of the tested compounds scored in any of these assays.
HP1b binding inh: HTS for Inhibitors of HP1-beta Chromodomain Interactions with Methylated Histone Tails | Chromobox protein homolog 1 (Homo sapiens), P83916 | AlphaScreen HP1-beta / biotin-H3K9me3 peptide binding | Potency, µM (highest dose often 114 µM), inactives show at the highest dose activity change, negative = inhibition, hits mostly inhibitors | 390,000 tested, 0.56% active | AID 540317, 2011; further: potency means the concentration at half of the fitted maximal effect; nearly all actives have a fitted effect of over 70% in size
Target sequence (P83916 whole entry, looked up): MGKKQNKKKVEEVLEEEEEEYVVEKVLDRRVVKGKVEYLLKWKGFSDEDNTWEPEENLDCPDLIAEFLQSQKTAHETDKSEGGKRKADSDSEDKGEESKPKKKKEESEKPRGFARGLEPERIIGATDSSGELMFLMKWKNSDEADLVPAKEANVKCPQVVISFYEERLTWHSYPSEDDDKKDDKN
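Compound inhibition of the preformed complex between 50 nM HP1-beta and 50 nM biotinylated H3K9me3 peptide was read by AlphaScreen. Buffer was PBS pH 7.4 with 0.01% Tween-20. Incubations ran 30 min at room temperature, with 10 ug/mL donor/acceptor beads.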
G9a inh: qHTS Assay for Inhibitors of Histone Lysine Methyltransferase G9a | Histone-lysine N-methyltransferase EHMT2 (Homo sapiens), Q96KQ7 | G9a H3K9 monomethylation, AlphaScreen, 2 h | Potency, µM (top dose mostly 102 µM), without a hit: top-dose activity, negative = inhibition, actives largely listed as inhibitors | 350,000 tested, 8.8% active | AID 504332, 2011; further: potency means the concentration at half of the fitted maximal effect; on the % scale 0 is the no-effect control and ±100 the full control effect; nearly all actives have a fitted effect of over 75% in size
Target sequence (Q96KQ7 913-1193 limits assumed): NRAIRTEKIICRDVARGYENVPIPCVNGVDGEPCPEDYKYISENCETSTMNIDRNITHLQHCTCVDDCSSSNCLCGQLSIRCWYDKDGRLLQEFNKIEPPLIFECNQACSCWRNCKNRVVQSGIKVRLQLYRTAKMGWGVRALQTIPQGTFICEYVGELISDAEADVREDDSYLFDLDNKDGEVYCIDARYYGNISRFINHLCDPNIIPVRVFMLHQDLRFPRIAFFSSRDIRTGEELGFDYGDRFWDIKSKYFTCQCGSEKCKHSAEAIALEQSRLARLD
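Methyltransferase reactions run at room temperature for 2 h (20 nM enzyme, 500 nM biotin-H3K9 peptide, 20 uM SAM) after a 15 min compound preincubation; product detected by AlphaScreen beads and anti-H3K9me1 antibody.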
BAZ2B block: qHTS Assay for Inhibitors of BAZ2B; AlphaScreen BAZ2B-H3K14Ac peptide displacement; Potency, µM (titrated, usually from 114 µM), inactives show at the highest dose activity change, negative = inhibition, most hits filed as inhibitors; 360,000 tested, 4.4% active; Bromodomain adjacent to zinc finger domain protein 2B (Homo sapiens), Q9UIF8; further: potency means the concentration at half of the fitted maximal effect; on the % scale 0 is the no-effect control and ±100 the full control effect; nearly all actives have a fitted effect of over 60% in size
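BAZ2B 50 nM plus b-H3(5-23)K14Ac 50 nM, PBS pH 7.4/0.01% Tween-20, 30 min RT; compound added (max 110 uM), 30 min RT; streptavidin donor/Ni-chelate acceptor beads 10 ug/mL final, 20 min dark; AlphaScreen read.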
CtBP-E1A inh: qHTS Assay for Inhibitors of the CtBP/E1A Interaction. 340,000 tested, 0.49% active. AID 651724, 2012. CtBP / adenovirus E1A interaction (AlphaScreen). activity change, % (test concentration not listed). AlphaScreen GST-E1A/His-CtBP binding, 1536-well; active compounds read low; in the data active means activity change below about -65%; inconclusive means mostly about -30% to -63%; further: on the % scale 0 is the no-effect control and ±100 the full control effect
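Homogeneous bead-based format: GST-tagged E1A captured on glutathione donor beads, His-tagged CtBP on nickel acceptor beads; compounds precede bead addition by 2 h at 37 °C.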
Six1-Eya2 blk: qHTS Assay for Inhibitors of the Six1/Eya2 Interaction. Homeobox protein SIX1 (Homo sapiens) + Protein phosphatase EYA2 (Homo sapiens), …. AlphaScreen GST-Six1/His-Eya2 binding, biochemical; active compounds read low. activity change, % (test concentration not listed). 360,000 tested, 0.56% active. AID 651725, 2012; in the data active means activity change below about -65%; inconclusive means mostly about -30% to -63%; further: on the % scale 0 is the no-effect control and ±100 the full control effect
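AlphaScreen luminescence read after one hour at 37 °C in darkness. Pin-transferred compounds met GST-Six1 and His-Eya2 protein (5X stock 250 nM/500 nM) plus glutathione donor and Ni-chelate acceptor beads (5X, 50 ug/mL).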
JMJD2A Tudor inh: qHTS Assay for Inhibitors of JMJD2A-Tudor Domain. Lysine-specific demethylase 4A (Homo sapiens), O75164. AlphaScreen JMJD2A-Tudor / H3K4me3 peptide binding. Potency, µM (titrated, usually from 114 µM), for the others: top-dose activity change, negative = inhibition, actives largely listed as inhibitors. 390,000 tested, 4.4% active; further: potency means the concentration at half of the fitted maximal effect; on the % scale 0 is the no-effect control and ±100 the full control effect; nearly all actives have a fitted effect of over 50% in size
* marks the source's active call; other numbers are inactive results; ? = inconclusive; · = not tested or not shown; ! = not active in a repeat; [ ] = dose if it differs, or a comment. Unless noted, the call rests on the fitted dose curve; in most records, active means well fitted inhibition curve with a large enough effect; inconclusive means small, poorly fitted or top-dose-only effect; inactive means no such curve, though single readings can be large or run the other way.

SMILES	HP1b binding inh	G9a inh	BAZ2B block	CtBP-E1A inh	Six1-Eya2 blk	JMJD2A Tudor inh
Nn1c(SCc2ccccc2)nnc1-c1ccccn1	39.9%	-7.5%[12.7 µM]	14.1µM*	1.6	2.2	6.3%
Cc1ccc(NC(=O)Cn2c(CCC(=O)O)ccc2-c2cccs2)cc1Cl	14.2%	44.7µM*	?	-2.4	-1.3	?
CCN1C(C(=O)c2ccccc2)=C(OC(=O)COc2ccc(OC)cc2)c2ccccc2S1(=O)=O	2.9%	11.2µM*	?	·	·	?
CC(C)OC(=O)C(C(=O)OC(C)C)=C1SC=CS1	·	27.6%[59 µM]	·	·	·	·
COc1ccc(NC(=O)N(Cc2ccco2)C2CCN(C(C)=O)CC2)c(OC)c1	30.3%	-6.5%[59 µM]	3.4%	·	·	-20.5%
Cc1ccc(Nc2sc(C(=O)c3ccccc3)c(N)c2S(=O)(=O)c2ccccc2)c(C)c1	25.2%	-23.3%[59 µM]	-21.6%	·	·	-23.2%
CC(Sc1ccccc1)C(=O)NN=C1CCN(C)CC1 (centres undefined)	33.3%	11.0%	-3.1%	-14.9	3.9	-6.8%[57.1 µM]
CC(C)COC(=O)N1CCCCC1c1cc(C(=O)NC(C)C)no1 (centres undefined)	·	·	·	-8.1	8.9	·
CCN(CC)C(=O)Cn1c(=O)n(CCCCCC(=O)NCc2ccc3c(c2)OCO3)c(=O)c2sccc21	19.2%	-45.1%[59 µM]	2.9%	·	·	-3.4%
Cc1c(N2C(=O)/C(=C\c3ccccc3O)SC2=S)c(=O)n(-c2ccccc2)n1C	?	1.78µM*	-30.4%	-4.5	-2.2	17.8µM*
N#CC1=C(N)OC2=C(CC/C2=C\c2ccccc2Cl)C1c1ccccc1Cl (centres undefined)	7.5%	22.4µM*	?	·	-1.1	?
COc1ccccc1OCC(=O)Nc1ccc2c(c1)n(C)c(=O)n2C	28.9%	?	56.2µM*	5.6	0.0	-5.6%
O=C(CCc1nc2cccnc2n1-c1ccccc1)Nc1ccc(Cl)c(Cl)c1	19.6%	?	?	·	·	-18.2%
c1cc2c3c(cccc3c1)NC1(CCCCCC1)N2	-1.7%	4.47µM*	-34.8%	-11.2	3.5	-8.7%[57.1 µM]
Cc1noc(NS(=O)(=O)c2ccc(NC(=O)c3cccc(S(=O)(=O)N(C)c4ccccc4)c3)cc2)c1C	16.5%	·	·	-7.6	-0.9	-29.9%
CCn1cc(C(=O)N2CCN(c3ccccc3F)CC2)c(=O)c2ccc(C)nc21	22.4%	2.7%	3.3%	4.2	2.6	-17.9%
O=C(O)c1cc(Nc2cc(Cl)c3nonc3c2[N+](=O)[O-])ccc1O	8.5%	35.5µM*	?	·	-79.3*	-31.5%
COc1ccc(NC(=O)CN2CCN(CC(=O)Nc3ccccc3F)CC2)c(OC)c1	41.8%	31.6µM*!	9.3%	-6.9	-2.3	-10.8%
COC(=O)c1[nH]c(C)c(/C(O)=C2\C(=O)C(=O)N(CCN(C)C)C2c2cc(OC)ccc2OC)c1C (centres undefined)	28.2%	50.1µM*	-32.2%	-0.9	-5.1	?
CN1C(=O)/C(=C/c2cc(N=Nc3ccccc3)ccc2O)SC1=S	?	8.91µM*	2.24µM*	-12.6	-14.3	5.01µM*
C#CCOCCOCCOCCNc1nc(N2CCN(C(=O)[C@H](CCCCN)n3cc(CCCC)nn3)CC2)nc(N2CCN(C(=O)[C@H](Cc3ccc(O)cc3)n3cc(CCO)nn3)CC2)n1	-18.6%	39.8µM*	?	-0.2	3.6	79.4µM*
N#CC1(NC(=O)CSc2nnc(-c3ccccc3F)o2)CCCCC1	-20.6%	39.8µM*	-0.6%	6.6	-4.1	-9.2%
COc1ccc(-c2cc3ccc(O)c(CN4CCCCC4C)c3oc2=O)cc1OC (centres undefined)	32.7%[57 µM]	0.7%[59 µM]	16.3%	·	·	5.2%
Cc1cc(C(=O)CSc2ncccn2)c(C)n1-c1cccc(F)c1	-5.1%	?	-39.0%	0.3	-9.0	-28.8%
CN(C)c1ccc(NS(=O)(=O)c2cc(Cl)ccc2Cl)cc1	50.1µM*	8.91µM*	35.5µM*	3.5	?	56.2µM*
SMILES	HP1b binding inh	G9a inh	BAZ2B block	CtBP-E1A inh	Six1-Eya2 blk	JMJD2A Tudor inh
Cc1ccc(C(=O)C[n+]2cc(Br)cc(Br)c2)cc1[N+](=O)[O-]	3.2%	50.1µM*	?	-4.4	1.4	?
CCOCCCn1c(=N)c(S(=O)(=O)c2ccc(C)cc2)cc2c(=O)n3cccc(C)c3nc21	36.0%	-23.4%[59 µM]	-2.2%	·	·	1.7%
CCCCS(=O)(=O)N1CCN(S(=O)(=O)c2cccs2)CC1	33.6%	21.3%	1.9%	10.3	3.1	0.7%
COc1ccc(CCN2CC(C(=O)NCCc3ccc(F)cc3)CCC2=O)cc1 (centres undefined)	27.2%	21.4%	-3.9%	4.2	1.2	-13.8%
FC(F)(F)c1nc2nc(Cl)c(Cl)nc2n1CCCN1CCOCC1	·	·	·	-11.6	-16.5	·
COc1ccc(N2CCN(C(CNS(=O)(=O)c3cc(F)ccc3F)c3cccnc3)CC2)cc1 (centres undefined)	-23.0%	44.7µM*	-38.0%	-9.8	-13.6	?
O=C(/C=C/c1ccco1)N(Cc1ccc(F)cc1)C1CCS(=O)(=O)C1 (centres undefined)	11.8%	·	-5.6%	0.2	3.0	-18.2%
C[C@H](Nc1ccc(C(F)(F)F)cc1[N+](=O)[O-])C(=O)O	0.7%[57 µM]	56.2µM*	-15.0%	·	1.0	-18.4%
CC(=O)c1cccc(NC(=O)CSc2ccc(-c3sc(C)nc3C)nn2)c1	16.8%	?	-13.2%	-4.5	?	-4.9%
CCn1c(C)c(C)c2cc(C(=O)N3CCCC3)ccc21	-0.9%	-4.2%	-36.4%	-29.5	-19.3	-24.4%
O=C(C1CCN(C2CCN(C/C=C/c3ccccc3)CC2)CC1)N1CCOCC1	27.6%	2.0%	-14.8%	-8.1	3.4	-17.1%
CCOc1ccc(N=C(/C(C(=O)C(=O)N2CCOCC2)=C(\O)c2ccccc2)c2ccccc2)cc1	13.0%	50.1µM*	-29.0%	10.2	9.0	-17.2%
O=C(Nc1ccc2nc(-c3ccc4nc[nH]c4c3)[nH]c2c1)c1cccs1	?	22.4µM*	-28.1%	?	?	-35.1%[57.1 µM]
CN(C(=O)COC(=O)c1cccnc1Cl)C1CCCCC1	22.9%	·	·	-5.8	-5.3	-2.1%
COc1ccc(NC(C)C(=O)N/N=C/c2ccccc2OCc2cccc(Br)c2)cc1 (centres undefined)	?	39.8µM*	10µM*	?	?	11.2µM*
Cc1ccccc1NC(=O)Cn1cc(C(=O)c2ccco2)c2ccccc21	7.5%	-28.2%[59 µM]	?	·	·	-24.1%
O=C(Cc1ccccc1)NC1CCS(=O)(=O)C1 (centres undefined)	32.5%	-12.2%[59 µM]	-3.9%	1.4	-4.6	-5.1%
CCCCN(CC)CCCNC(=S)Nc1ccc2nc3n(c(=O)c2c1)CCCCC3	13.3%	44.7µM*	2.7%	-5.6	-0.9	-13.6%
CCOc1ccc(C2=NC(c3cccs3)=Nc3ccc(C(C)C)cc3N2)cc1	-25.2%	10µM*	22.4µM*	·	·	20µM*
CCn1c(SCC(=O)Nc2ccc(OC)c(OC)c2)nc2c(c1=O)SCC2	24.8%	·	-34.6%	-3.7	-7.8	-4.9%
